In PubChem BioAssay (NCI):
About 79,000 compounds went through this panel and 15% of them were active in at least one assay; those are over-represented in the sample as a whole. Rule as the data show it: active = growth inhibition above about 70%; inactive = the rest.

How the values were obtained:
[1] = NCI Yeast Anticancer Drug Screen. Data for the rad50 strain (AID 155);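 also: 0% = growth of vehicle-only cultures of the same strain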; conditions: S. cerevisiae rad50 strain growth inhibition; at 50.0 µM; hits give high values
Procedure, shortened: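 Compounds were tested on a yeast strain with an engineered DNA damage repair alteration; the reported value is growth inhibition normalised to vehicle treatment.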

[2] = NCI Yeast Anticancer Drug Screen. Data for the mec2-1 strain (AID 157); conditions: S. cerevisiae mec2-1 strain, at 50.0 µM, hits give high values
Procedure, shortened: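 Cells of the genetically defined mec2-1 yeast strain are incubated with test compound. Inhibition of growth is calculated against vehicle-treated controls.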

[3] = NCI Yeast Anticancer Drug Screen. Data for the sgs1 mgt1 strain (AID 161);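 also: 0% = growth of cultures given vehicle only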; conditions: S. cerevisiae sgs1 mgt1 strain, at 50.0 µM, hits give high values
Procedure, shortened: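 Mutant yeast exposed to compound; growth scored against vehicle-only wells.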

[4] = NCI Yeast Anticancer Drug Screen. Data for the cln2 rad14 strain (AID 165);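 also: 0% = growth equal to vehicle treated cultures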; conditions: S. cerevisiae cln2 rad14 strain, at 50.0 µM, hits give high values
Procedure, shortened: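 The screen exposed genetically defined yeast (cln2 rad14) to test compounds and scored growth inhibition relative to vehicle-treated controls.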

[5] = NCI Yeast Anticancer Drug Screen. Data for the bub3 strain (AID 167); conditions: S. cerevisiae bub3 mutant strain, at 50.0 µM, hits give high values
Procedure, shortened: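 Growth of a checkpoint-deficient yeast mutant is measured after compound exposure. Values represent inhibition relative to vehicle.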

[6] = NCI Yeast Anticancer Drug Screen. Data for the mlh1 rad18 strain (AID 175); conditions: S. cerevisiae mlh1 rad18 strain growth inhibition; at 50.0 µM; hits give high values
Procedure, shortened: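 Compound-treated yeast growth, normalised to vehicle controls. Strain bears defined DNA repair mutations.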

Measured: growth inhibition

C=CCC(O)c1ccc2c(c1)OCO2 (stereo unspecified)
inactive: [1] -1% | [2] 13.3% | [3] -9.8% | [4] -40% | [5] -4.25% | [6] 10.1%

OC1(c2ccc(-c3ccccc3)cc2)c2ccccc2-c2ccccc2C1(O)c1ccc(-c2ccccc2)cc1 (stereo unspecified)
inactive: [1] 6.45% | [2] -5.95% | [3] -2.2% | [4] 2% | [5] 6.3% | [6] 7.05%

COc1ccc(OC)c(-c2nc3ccccc3c(=O)[nH]2)c1
inactive: [1] 9.1% | [2] 10.8% | [3] 3.35% | [4] 14.2% | [5] 22.8% | [6] 0%

O=C(Nc1cccc([N+](=O)[O-])c1)c1ccccc1Cl
inactive: [1] -0.65% | [2] 16.1% | [3] 1.85% | [4] 0.8% | [5] 12.9% | [6] 8.75%

O=c1cccc(CCc2ccccc2)[nH]1
inactive: [1] -8.85% | [2] -9.35% | [3] -9.6% | [4] 0.6% | [5] -0.55% | [6] -16.4%

O=C(O)CCCC(=O)c1ccccc1
inactive: [1] 5% | [2] -8.65% | [3] 4.85% | [4] -9.05% | [5] -5.9% | [6] 20.1%

CC1=C(C(=O)Nc2ccc([N+](=O)[O-])cc2)C(c2cccc([N+](=O)[O-])c2)C(C(=O)Nc2ccc([N+](=O)[O-])cc2)=C(C)N1
inactive: [1] -9.25% | [2] -4.4% | [3] 12.9% | [4] -17.1% | [5] -15.3% | [6] -15.1%

CNC(=O)N(c1ccccc1)C1CCCCC1
inactive: [1] 15.8% | [2] 13.8% | [3] -2.5% | [4] -65.5% | [5] 9.8% | [6] 1.15%

CC(=O)C(C)c1nc(=S)[nH]c(=S)[nH]1 (stereo unspecified)
inactive: [1] 11.4% | [2] 12.2% | [3] 22.4% | [4] 9.1% | [5] -1.35% | [6] 4.85%

COc1cccc2c1C(=O)c1c(OC)c(CBr)cc(OC)c1C2=O
inactive: [1] 37.6% | [2] 9.55% | [3] 15.9% | [4] -36.6% | [5] -7.85% | [6] 15.5%

CCCCCn1c(=O)c2cc3c(=O)n(CCCCC)c(=O)c3cc2c1=O
inactive: [1] 14.2% | [2] 7.3% | [3] 16.2% | [4] -52.6% | [5] 10% | [6] -5.6%

O=C(O)c1cc(=O)[nH]c(=S)[nH]1
inactive: [1] -18.6% | [2] 5.65% | [3] -19.5% | [4] 8.05% | [5] -9.25% | [6] -15.6%

Cc1cc2nc(Oc3ccccc3)nc(=O)n2o1
inactive: [1] 2.3% | [2] 0.4% | [3] 6.7% | [4] -2.05% | [5] 11.8% | [6] -9.2%

O=C(O)CCSc1ccccc1
inactive: [1] 25.2% | [2] -23.4% | [3] -13.8% | [4] -73% | [5] -3.45% | [6] 20.1%

CCCCn1c(N)n[nH]c1=S
inactive: [1] 20.5% | [2] 8.55% | [3] 1.55% | [4] -52.5% | [5] -7.25% | [6] -5.9%

COc1ccc2c(c1OC)C(=O)C2
inactive: [1] -21.1% | [2] 12.1% | [3] -20.9% | [4] 9% | [5] -16.8% | [6] -2.35%

CN(C)CCn1cnc2sc3ccccc3c21
inactive: [1] -8.35% | [2] -15.5% | [3] -23.8% | [4] 24% | [5] -6.35% | [6] -23.8%

O=C(O)CC(O)(c1ccccc1C(=O)O)c1cccc2ccccc12 (stereo unspecified)
inactive: [1] -2.95% | [2] -4.05% | [3] 18.4% | [4] 25.2% | [5] -3.15% | [6] 22.3%

COC(=O)C1C2C=CC(CC2)C1C(=O)OC (stereo unspecified)
inactive: [1] 1.9% | [2] 5.65% | [3] -0.3% | [4] -22.1% | [5] -10.8% | [6] 7.95%

COc1cc(-c2oc3ccccc3c(=O)c2O)cc(OC)c1OC
inactive: [1] -29.6% | [2] -51.8% | [3] -16.3% | [4] -22.8% | [5] -42% | [6] -14.1%

CCCC1OCC(C)(CC)CO1 (stereo unspecified)
inactive: [1] 27.6% | [2] -2.55% | [3] -4.9% | [4] 12% | [5] -9.65% | [6] -9.05%

CC1CN(C(C)(C)C)CO1 (stereo unspecified)
inactive: [1] -0.3% | [2] -10.4% | [3] -18.6% | [4] 8.3% | [5] -26.5% | [6] -25.6%

N#CCC(=O)c1ccccc1C(=O)O
inactive: [1] -4.45% | [2] -38.8% | [3] 4.7% | [4] 4.65% | [5] -6.2% | [6] 17.6%

O=C(NC/C(Cl)=C/Cl)Nc1cccc2c1CCCC2
inactive: [1] -5.5% | [2] -13.2% | [3] 19.8% | [4] -10.8% | [5] 22% | [6] 3.6%

N#CC(c1ccccc1)[N+](=O)[O-] (stereo unspecified)
inactive: [1] 11.2% | [2] -5.05% | [3] -2.45% | [4] 9.3% | [5] -2.95% | [6] 22.8%

Nc1c(OCc2ccccc2)cccc1C(=O)O
inactive: [1] -7.1% | [2] -9.5% | [3] 10.9% | [4] -47.5% | [5] -40.5% | [6] -12.2%

Cc1csc[n+]1C/C(=N/O)c1ccc(I)cc1
inactive: [1] 36.2% | [2] -3.75% | [3] 14.8% | [4] 3.65% | [5] 2.75% | [6] 17.1%

COC(=O)C(C)(C)c1ccccc1C(C)(C)C(=O)OC
inactive: [1] -5.85% | [2] 6.05% | [3] -1.4% | [4] -7.95% | [5] 9.35% | [6] 3.9%

CS(=O)(=O)OC1C(O)C(O)OC(CO)C1O (stereo unspecified)
inactive: [1] -18.4% | [2] 12.9% | [3] 4.5% | [4] -49.7% | [5] 5.75% | [6] 7.7%

NC(=S)SCCC(=O)N1CCCC1
inactive: [1] -1.25% | [2] -10.1% | [3] -9.55% | [4] -19.6% | [5] -7.35% | [6] -1.7%

CCCCc1c(O)c(N=NC(=O)C[N+](C)(C)C)c2ccccc2c1O
inactive: [1] 31.5% | [2] 40.2% | [3] 22.8% | [4] 11.6% | [5] 0.85% | [6] 36.9%

Nc1nc(C2CCCCC2)cc(=O)[nH]1
inactive: [1] 1.2% | [2] 9% | [3] -4.3% | [4] -25.1% | [5] 5.5% | [6] -0.65%

COc1cc([C@H]2c3[nH]c4ccccc4c3C[C@H]3COC(=O)N32)cc(OC)c1O
inactive: [1] 56.5% | [2] 9.85% | [3] 25% | [4] 12.1% | [5] 18.9% | [6] 51.9%

CCOC(=O)C1=NN(c2ccccc2)C(=O)/C1=C\N1C(=S)NC(=O)/C1=C\c1cccc([N+](=O)[O-])c1
inactive: [1] 11.2% | [2] -11.6% | [3] 1.25% | [4] 31.3% | [5] -4.8% | [6] -4.8%

NC(=O)C1=NNc2ccccc2C(=O)N1c1ccccc1
inactive: [1] 8.3% | [2] -10.2% | [3] -20.1% | [4] 9.9% | [5] 6.9% | [6] 2.55%

CC1(C)CCC2(C)CCC3(C)C(=CCC4C5(C)CCC(O)C(C)(C)C5CCC43C)C2C1 (stereo unspecified)
inactive: [1] 0.85% | [2] 6.3% | [3] -10.2% | [4] 16.2% | [5] 4.25% | [6] 0.5%

COC(=O)N1c2ccccc2N(C(=O)OC)c2c1oc1ccccc1c2=O
inactive: [1] 38.2% | [2] 12.6% | [3] 33.6% | [4] 7.3% | [5] 26.5% | [6] 31.9%

CCOC(=O)C(/C(=N/NC(=O)OC)C(=O)Nc1ccc(C(C)=O)cc1)c1cnc2ccccc2n1 (stereo unspecified)
inactive: [1] 0.9% | [2] -40.9% | [3] -26.6% | [4] 26.1% | [5] -1.5% | [6] 0.25%

O=C1/C(=C/c2ccc(Cl)cc2)CCC1CNc1ccc(Cl)cc1 (stereo unspecified)
inactive: [1] 17.1% | [2] 0.25% | [3] -15.6% | [4] -2.8% | [5] -16.2% | [6] -43.1%

Cc1ccccc1NC(=O)CSC#N
inactive: [1] 10.2% | [2] 7.35% | [3] 1.7% | [4] 20.1% | [5] -12.6% | [6] 8.75%

CC1OC(=O)c2cc3ccccc3cc2O1 (stereo unspecified)
inactive: [1] -8% | [2] -6.15% | [3] 5.95% | [4] -31.1% | [5] -19.2% | [6] -0.45%
